“And” between values parts separate entries of the source, which are not always exact repeats. Identical values can stand only once. Inconclusive results are not listed. Where a structure was tested more than once in an assay, its records may differ in their call. The source made the active and inactive calls. The call rests on the fitted dose curve; in most records, active means well fitted activation curve with a large enough effect in the repeat runs; inconclusive means weak or mixed curves; inactive means flat fitted curve, though single readings scatter.
Test: A CellTox Green Cytotoxicity Assay to monitor cytotoxicity in HEK293 cells - 32 hour (AID 1224881); further: nearly all actives have a fitted effect of over 40% in size
Conditions: CellTox Green fluorescence; series mostly up to 76.8 µM; cytotoxicity increase: at the top concentration
How it was run: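 HEK293 cells premixed with CellTox Green dye were seeded at 600 cells/well and left 5 h at 37 C/5% CO2 before pin transfer of 23 nL compound in DMSO. Fluorescence from dye bound to dead-cell DNA was read during 40 h treatment.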
On the % scale 0 is the no-effect control and ±100 the full control effect; potency means the concentration at half of the fitted maximal effect.

Structure (SMILES) | Potency | cytotoxicity increase
Cc1cc(Cc2cc(C)cc(C(C)(C)C)c2O)c(O)c(C(C)(C)C)c1 | 49.2 µM (active) and 43.6 µM (active) | –
CCn1cc(C(=O)O)c(=O)c2cc(F)c(N3CCNC(C)C3)c(F)c21 (stereo not drawn) | – | -3.71% [at 35.3 µM] (inactive)
Nc1cc(Cl)c(-c2cc(Cl)c(N)cc2Cl)cc1Cl | inactive | –
CCC(=O)/C=C/C1C(C)=CCCC1(C)C (stereo not drawn) | 49.1 µM (active) and inactive | –
NC12CC3CC(CC(C3)C1)C2 | – | -13.8% [at 35.3 µM] (inactive)
CC(C)CCOC(=O)c1ccc(N(C)C)cc1 | – | -1.18% [at 35.3 µM] (inactive)
CC(C)C(=O)c1c(C(C)C)nn2ccccc12 | – | -15% [at 35.3 µM] (inactive)
CC(=O)Nc1ccc(C(=O)CCl)cc1 | inactive and 15.5 µM (active) | –
Cc1scc2c1N(C(=O)CN1CCN(C)CC1)c1ccccc1NC2=O | – | -1.94% [at 35.3 µM] (inactive)
COC(=O)/C=C/c1ccccc1 | inactive and 21.9 µM (active) | –
CCc1cc(C(C)(C)C)c(O)c(C(C)(C)C)c1 | 21.9 µM (active) | –
COC(=O)c1cccc(C(=O)OC)c1 | inactive and 38.9 µM (active) | –
O=C1OC2(c3ccc(O)cc3Oc3cc(O)ccc32)c2ccccc21 | 692 nM (active) and 1.2 µM (active) | –
CC1=C(C=O)C(C)(C)CC=C1 | – | 0.0522% (inactive)
Nc1ccc2cc3ccccc3cc2c1 | – | -5.81% (inactive)
Cc1cc(C2(c3cc(C)c(O)cc3C)OS(=O)(=O)c3ccccc32)c(C)cc1O | inactive | –
CCN(CC)C(=S)SSC(=S)N(CC)CC | 141 nM (active) and inactive | –
CC(=O)N[C@@H](CS)C(=O)O | – | -14.2% [at 35.3 µM] (inactive)
c1ccc2cc3c(ccc4ccccc43)cc2c1 | inactive | –

Structure (SMILES) | Potency | cytotoxicity increase
COc1ccc(CCN2CCC(Nc3nc4ccccc4n3Cc3ccc(F)cc3)CC2)cc1 | 14.1 µM (active) and 23.9 µM (active) | –
c1ccc2c(c1)CCCC2C1=NCCN1 (stereo not drawn) | – | -3.11% [at 35.3 µM] (inactive)
CCn1c2ccccc2c2cc(N)ccc21 | inactive | –
CC1COC(=O)O1 (stereo not drawn) | inactive | –
Cc1cccc([N+](=O)[O-])c1C(=O)O | – | -12.8% (inactive)
CO[Si](OC)(OC)c1ccccc1 | – | -11.1% (inactive)
CCC(C)(Oc1ccc(C2(c3ccc(OC(C)(CC)C(=O)O)cc3)CCCCC2)cc1)C(=O)O (stereo not drawn) | – | -5.02% [at 35.3 µM] (inactive)
C#CC(C)(CC)OC(=O)c1ccccc1C(=O)O (stereo not drawn) | – | 7.69% [at 35.3 µM] (inactive)
O=C(OCc1ccccc1)c1ccc(O)cc1 | inactive | –
NC(N)=NC(=O)Cc1c(Cl)cccc1Cl | – | -0.702% [at 35.3 µM] (inactive)
O=Nc1ccc(Nc2ccccc2)cc1 | 6.2 µM (active) and 7.76 µM (active) | –
CCCCN(CCO)CCCC | – | 4.08% (inactive)
C/C=C/c1ccc(OCC)c(O)c1 | – | 0.83% (inactive)
C=C(C)C(=O)O | inactive | –
COC(c1ccccc1)(c1ccccc1)[C@H](Oc1nc(C)cc(C)n1)C(=O)O | – | -15.3% [at 35.3 µM] (inactive)
Nc1cc(S(=O)(=O)O)cc2cc(S(=O)(=O)O)cc(O)c12 | inactive | –
CCOc1ccc2c(c1)C(C)=CC(C)(C)N2 | – | 12.4% (inactive)
c1ccc2n[nH]nc2c1 | – | -11.6% (inactive)
CCCNC(C)C(=O)Nc1ccccc1C (stereo not drawn) | – | -14.4% [at 35.3 µM] (inactive)

Reference: PubChem BioAssay (Tox21)
